Experimental data: PubChem BioAssay (NCATS)
Values joined by “and” are separate entries in the source; they are usually repeats but may differ in a detail not shown here. Identical values can stand only once. Values without a mark were called inactive. Records with an inconclusive call do not appear. A call without a number means that no potency is given here. Active and inactive are the calls of the source. Unless noted, the call rests on the fitted dose curve; in most records, active means well fitted curve in the direction sought with a large enough effect; inconclusive means small, poorly fitted or top-dose-only effect, or another doubt; inactive means no such curve, though single readings can be large; an effect the other way counts as inactive or inconclusive. Peptide text beside a SMILES is read from it.

What was measured:
[1] = biological target: Beta-2 adrenergic receptor (Homo sapiens) (UniProt P07550); assay: qHTS validation assay of beta-arrestin-biased ligands of beta2-adrenergic receptor (AID 485366)
Sequence of Beta-2 adrenergic receptor (Homo sapiens) (P07550 whole entry, looked up): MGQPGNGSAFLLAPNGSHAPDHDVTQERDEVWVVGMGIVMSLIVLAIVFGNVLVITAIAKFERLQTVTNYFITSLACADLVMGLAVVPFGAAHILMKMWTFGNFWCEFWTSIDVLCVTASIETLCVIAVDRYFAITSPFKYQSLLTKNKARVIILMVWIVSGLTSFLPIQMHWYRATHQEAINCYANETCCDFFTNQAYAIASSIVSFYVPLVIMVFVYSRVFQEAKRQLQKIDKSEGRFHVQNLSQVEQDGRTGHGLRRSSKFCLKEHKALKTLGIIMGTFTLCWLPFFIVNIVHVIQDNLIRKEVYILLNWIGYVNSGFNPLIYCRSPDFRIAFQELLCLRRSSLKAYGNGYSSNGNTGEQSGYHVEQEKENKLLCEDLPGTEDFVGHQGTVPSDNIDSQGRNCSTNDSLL
Method in brief: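 qHTS, Tango cells, 1500 cells/well, DMEM + 1% FBS. Cpd 18 hr at 37 degrees C. Luciferin/ATP/CoA detection mix, 15 min RT, luminescence read. %Activity from corrected signal; CRC fit, curve class.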

[2] = biological target: ATP-dependent 6-phosphofructokinase (Trypanosoma brucei brucei) (UniProt O15648); assay: qHTS Validation Assay to Find Inhibitors of T. brucei phosphofructokinase (AID 485368); further: potency means the concentration at half of the fitted maximal effect
Sequence of ATP-dependent 6-phosphofructokinase (Trypanosoma brucei brucei) (O15648 whole entry, looked up): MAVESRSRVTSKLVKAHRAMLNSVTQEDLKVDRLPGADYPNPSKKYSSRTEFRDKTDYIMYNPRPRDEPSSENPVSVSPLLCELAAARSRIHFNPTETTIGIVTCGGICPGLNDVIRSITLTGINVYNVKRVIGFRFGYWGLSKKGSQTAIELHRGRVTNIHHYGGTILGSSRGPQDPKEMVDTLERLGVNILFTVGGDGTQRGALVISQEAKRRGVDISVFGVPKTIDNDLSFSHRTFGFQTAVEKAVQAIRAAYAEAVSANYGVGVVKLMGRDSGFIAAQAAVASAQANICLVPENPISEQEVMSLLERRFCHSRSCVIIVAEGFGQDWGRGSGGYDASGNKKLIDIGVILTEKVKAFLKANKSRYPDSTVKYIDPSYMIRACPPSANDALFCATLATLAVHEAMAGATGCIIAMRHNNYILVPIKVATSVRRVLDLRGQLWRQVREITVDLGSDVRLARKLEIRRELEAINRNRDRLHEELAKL
Method in brief: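 Luminescent ADP detection measures PFK turnover of fructose-6-phosphate (0.5 mM) with ATP (0.1 mM) at pH 8.0. Reaction runs 45 min at room temperature with 1.25 nM enzyme; inhibitors tested as titrations up to 57 uM.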

[3] = Quantitative high throughput screen for delayed death inhibitors of the malarial parasite plastid, 96 hour incubation (AID 488745); further: nearly all actives have a fitted effect of over 70% in size; further: potency means the concentration at half of the fitted maximal effect
Method in brief: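 Decreased firefly luciferase luminescence indicates inhibited growth of reporter-integrated P. falciparum after two generations (96 h, 37 C, 5% CO2). Infected erythrocytes at 0.1% parasitemia, 2% hematocrit, in Albumax-supplemented RPMI 1640.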

[4] = Quantitative high throughput screen for delayed death inhibitors of the malarial parasite plastid, 48 hour incubation (AID 488752); further: nearly all actives have a fitted effect of over 65% in size; further: potency means the concentration at half of the fitted maximal effect
Method in brief: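 One-generation (48 h) growth assay: a decrease in luciferase signal from an integrated reporter in P. falciparum-infected red cells (0.1% parasitemia, 2% hematocrit) after compound exposure at 37 C indicates parasite inhibition.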

[5] = biological target: Thioredoxin reductase 1, cytoplasmic (Rattus norvegicus) (UniProt O89049); assay: qHTS Assay for Substrates of Mammalian Selenoprotein Thioredoxin Reductase 1 (TrxR1) (AID 488772);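 further: series mostly up to about 57 µM; a drop in NADPH fluorescence below the no-compound background marks a TrxR1 substrate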
Method in brief: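 In this dual-purpose format, potential substrates are identified from the first fluorescence read after selenite addition, not from the 8-minute delta. Rat enzyme is preincubated with NADPH and then with compound at ~22 deg C.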

[6] = biological target: Thioredoxin reductase 1, cytoplasmic (Rattus norvegicus) (UniProt O89049); assay: qHTS Assay for Inhibitors of Mammalian Selenoprotein Thioredoxin Reductase 1 (TrxR1) (AID 488773); conditions: Potency: inhibition; further: nearly all actives have a fitted effect of over 40% in size; further: potency means the concentration at half of the fitted maximal effect
Method in brief: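 Inhibition is scored from the loss of NADPH fluorescence between first and last reads of an 8-min kinetic run. Selenite (400 uM) was the substrate, added after 15 min compound preincubation at room temperature.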

[7] = biological target: Flap endonuclease 1 (Homo sapiens) (UniProt P39748); assay: qHTS Validation Assay for the Inhibitors of Human Flap endonuclease 1 (FEN1) (AID 488816); further: potency means the concentration at half of the fitted maximal effect
Sequence of Flap endonuclease 1 (Homo sapiens) (P39748 whole entry, looked up): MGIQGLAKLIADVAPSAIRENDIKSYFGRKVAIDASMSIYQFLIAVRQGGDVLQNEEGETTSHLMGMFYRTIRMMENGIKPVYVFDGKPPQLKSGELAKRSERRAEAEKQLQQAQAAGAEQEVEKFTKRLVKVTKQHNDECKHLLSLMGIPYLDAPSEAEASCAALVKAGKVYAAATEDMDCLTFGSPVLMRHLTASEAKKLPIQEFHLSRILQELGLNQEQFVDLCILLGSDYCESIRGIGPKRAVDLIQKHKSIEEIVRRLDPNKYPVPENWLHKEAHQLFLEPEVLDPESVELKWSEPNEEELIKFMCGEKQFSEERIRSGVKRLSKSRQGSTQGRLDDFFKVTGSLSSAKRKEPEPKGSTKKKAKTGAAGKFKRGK
Method in brief: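 Steps: add FEN1 (10 nM reagent) or buffer only; pin compounds; hold 15 min at room temperature; start with substrate, 50 nM final; read at 0 and 15 min; correct, normalize and fit a four-parameter Hill curve.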

[8] = biological target: M-phase phosphoprotein 8 (Homo sapiens) (UniProt Q99549); assay: qHTS Validation Assay for Inhibitors for MPP8 Chromodomain Interactions with Methylated Histone Tails (AID 488949); further: nearly all actives have a fitted effect of over 55% in size; further: potency means the concentration at half of the fitted maximal effect
Sequence of M-phase phosphoprotein 8 (Homo sapiens) (Q99549 whole entry, looked up): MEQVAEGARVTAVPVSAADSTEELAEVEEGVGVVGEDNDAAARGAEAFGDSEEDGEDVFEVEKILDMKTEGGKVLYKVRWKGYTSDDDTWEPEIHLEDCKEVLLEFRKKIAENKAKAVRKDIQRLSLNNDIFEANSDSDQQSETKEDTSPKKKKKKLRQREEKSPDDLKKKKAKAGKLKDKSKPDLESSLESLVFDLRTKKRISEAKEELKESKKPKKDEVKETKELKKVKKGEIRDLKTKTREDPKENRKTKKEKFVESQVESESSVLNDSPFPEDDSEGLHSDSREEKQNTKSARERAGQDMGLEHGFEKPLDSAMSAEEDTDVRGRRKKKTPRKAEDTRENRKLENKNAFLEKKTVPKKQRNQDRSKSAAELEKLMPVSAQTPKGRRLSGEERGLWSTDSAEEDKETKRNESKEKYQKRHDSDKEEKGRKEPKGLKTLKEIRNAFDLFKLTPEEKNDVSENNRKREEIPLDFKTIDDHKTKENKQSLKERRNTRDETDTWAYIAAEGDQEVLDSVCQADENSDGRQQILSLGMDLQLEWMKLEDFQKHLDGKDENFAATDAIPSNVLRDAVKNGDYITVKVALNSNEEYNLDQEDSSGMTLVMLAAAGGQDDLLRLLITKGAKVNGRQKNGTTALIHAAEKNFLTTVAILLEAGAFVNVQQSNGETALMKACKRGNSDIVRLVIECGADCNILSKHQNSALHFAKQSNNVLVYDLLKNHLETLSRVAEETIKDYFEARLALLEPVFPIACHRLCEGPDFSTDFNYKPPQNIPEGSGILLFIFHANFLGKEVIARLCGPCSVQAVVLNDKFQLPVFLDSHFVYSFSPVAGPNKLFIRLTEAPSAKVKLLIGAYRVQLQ
Method in brief: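 Disruption of the preformed MPP8–trimethyl-H3K9 peptide complex (both 50 nM, 30 min, RT) is measured after 30 min compound exposure, using AlphaScreen proximity beads; aurintricarboxylic acid titration serves as plate control.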

[9] = biological target: Chromobox protein homolog 1 (Homo sapiens) (UniProt P83916); assay: qHTS Validation Assay for Inhibitors of HP1-beta Chromodomain Interactions with Methylated Histone Tails (AID 488953); further: nearly all actives have a fitted effect of over 50% in size; further: potency means the concentration at half of the fitted maximal effect
Sequence of Chromobox protein homolog 1 (Homo sapiens) (P83916 whole entry, looked up): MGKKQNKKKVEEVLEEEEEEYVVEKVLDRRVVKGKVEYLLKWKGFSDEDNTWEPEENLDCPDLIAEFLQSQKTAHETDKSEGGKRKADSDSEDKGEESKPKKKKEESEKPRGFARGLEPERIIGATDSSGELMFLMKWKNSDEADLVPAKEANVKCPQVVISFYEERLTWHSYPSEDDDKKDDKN
Method in brief: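 AlphaScreen proximity signal from streptavidin donor and nickel chelate acceptor beads (final 10 ug/mL) after 30 min dark incubation. Compounds had 30 min at room temperature with preformed complex of 50 nM HP1-beta and 50 nM b-H3(1-18)K9me3 in PBS pH 7.4 with 0.01% Tween-20.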

[10] = biological target: Methanococcus maripaludis chaperonin (MmCpn) (UniProt Q6LX38); assay: High-Throughput Screening for Modulators of Cytosolic Chaperonin Activity: MmCpn Primary Screen (AID 488978);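 further: 50 nM MmCpn enzyme hydrolysing 30 µM ATP at 37 °C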
Sequence of Methanococcus maripaludis chaperonin (MmCpn) (Q6LX38 1-543): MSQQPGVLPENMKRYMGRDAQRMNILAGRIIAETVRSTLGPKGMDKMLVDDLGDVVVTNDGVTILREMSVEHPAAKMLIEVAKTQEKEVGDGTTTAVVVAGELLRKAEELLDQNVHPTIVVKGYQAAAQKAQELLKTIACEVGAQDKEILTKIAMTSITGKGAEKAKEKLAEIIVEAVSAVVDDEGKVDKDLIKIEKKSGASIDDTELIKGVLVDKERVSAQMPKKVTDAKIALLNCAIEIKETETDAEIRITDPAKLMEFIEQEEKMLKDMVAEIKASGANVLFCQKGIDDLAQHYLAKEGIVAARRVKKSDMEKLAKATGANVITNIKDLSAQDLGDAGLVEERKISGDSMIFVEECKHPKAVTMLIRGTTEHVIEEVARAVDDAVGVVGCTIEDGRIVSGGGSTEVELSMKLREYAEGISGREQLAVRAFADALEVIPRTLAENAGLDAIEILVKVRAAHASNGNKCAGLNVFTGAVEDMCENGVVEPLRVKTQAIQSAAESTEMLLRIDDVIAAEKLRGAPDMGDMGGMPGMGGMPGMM
Method in brief: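 Measures ATPase turnover of the M. maripaludis chaperonin (50 nM final) against 30 uM ATP over 10 min at 37C, with compound added 5 min beforehand at room temperature. ADP is quantified by HTRF immunodetection.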

[11] = biological target: Transient receptor potential cation channel subfamily V member 1 (Homo sapiens) (UniProt Q8NER1); assay: HTS Assay for Compounds that Act as Enhancers of the Vanilloid Receptor 1 (AID 488979)
Sequence of Transient receptor potential cation channel subfamily V member 1 (Homo sapiens) (Q8NER1 whole entry, looked up): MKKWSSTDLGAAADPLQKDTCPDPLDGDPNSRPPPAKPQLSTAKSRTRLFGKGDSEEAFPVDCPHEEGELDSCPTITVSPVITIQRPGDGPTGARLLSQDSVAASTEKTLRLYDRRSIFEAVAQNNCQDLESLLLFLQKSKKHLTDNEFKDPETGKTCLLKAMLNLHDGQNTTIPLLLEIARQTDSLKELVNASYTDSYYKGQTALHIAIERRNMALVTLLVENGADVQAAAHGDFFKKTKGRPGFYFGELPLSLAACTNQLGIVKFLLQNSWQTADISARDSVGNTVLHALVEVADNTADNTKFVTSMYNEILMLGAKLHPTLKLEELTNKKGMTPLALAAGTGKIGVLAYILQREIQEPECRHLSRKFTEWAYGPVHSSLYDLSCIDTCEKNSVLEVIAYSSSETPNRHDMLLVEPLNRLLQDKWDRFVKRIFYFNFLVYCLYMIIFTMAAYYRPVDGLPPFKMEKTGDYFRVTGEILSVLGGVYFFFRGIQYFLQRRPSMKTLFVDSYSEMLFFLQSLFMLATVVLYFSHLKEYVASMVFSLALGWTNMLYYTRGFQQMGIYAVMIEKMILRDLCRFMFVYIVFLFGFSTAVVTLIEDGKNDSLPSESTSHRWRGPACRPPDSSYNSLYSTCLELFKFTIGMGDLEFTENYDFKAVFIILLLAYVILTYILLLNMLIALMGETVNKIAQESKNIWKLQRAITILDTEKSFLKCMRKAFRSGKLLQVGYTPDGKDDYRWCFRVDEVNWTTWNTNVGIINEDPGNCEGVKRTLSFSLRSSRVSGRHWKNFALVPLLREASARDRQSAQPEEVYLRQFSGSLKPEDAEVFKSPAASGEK
Method in brief: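 TRPV1-expressing cells loaded with Fluo-8 calcium dye; compounds added and calcium influx read kinetically for 3 min (agonist phase), then capsaicin at EC20 added and read 2 min more for enhancement. Fluorescence ex 480/em 520 nm.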

[12] = biological target: Thyrotropin receptor (Homo sapiens) (UniProt P16473); assay: qHTS Assay for Antagonists of the Thyroid Stimulating Hormone Receptor (AID 488980); further: series mostly up to about 58 µM
Method in brief: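 Cells expressing human TSHR (HEK293) are dispensed in HBSS/HEPES containing 70 uM RO 20-1724, compound is added, then TSH at EC80 (4 nM final). Antibody in lysis buffer follows, 30 minutes at room temperature before HTRF detection.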

[13] = biological target: D(1A) dopamine receptor (Homo sapiens) (UniProt P21728); assay: HTS Assay for Allosteric Agonists of the Human D1 Dopamine Receptor: Primary Screen for Agonists (AID 488981)
Sequence of D(1A) dopamine receptor (Homo sapiens) (P21728 whole entry, looked up): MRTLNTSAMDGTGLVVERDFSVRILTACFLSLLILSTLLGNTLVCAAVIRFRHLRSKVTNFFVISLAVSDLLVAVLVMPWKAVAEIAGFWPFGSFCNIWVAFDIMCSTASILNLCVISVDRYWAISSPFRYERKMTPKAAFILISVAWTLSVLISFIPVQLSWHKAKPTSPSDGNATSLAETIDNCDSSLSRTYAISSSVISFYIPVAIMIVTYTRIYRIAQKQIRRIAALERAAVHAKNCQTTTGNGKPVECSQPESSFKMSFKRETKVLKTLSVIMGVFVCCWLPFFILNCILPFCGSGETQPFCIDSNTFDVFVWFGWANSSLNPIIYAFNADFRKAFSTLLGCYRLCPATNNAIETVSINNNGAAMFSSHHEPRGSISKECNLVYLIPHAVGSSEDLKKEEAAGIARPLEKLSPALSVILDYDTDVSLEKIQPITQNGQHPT
Method in brief: (§1)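 Tetracycline-induced HEK293 T-REx cells force-coupled to calcium signalling were incubated overnight at 30 C and dye-loaded at room temperature. Calcium flux over 180 s after compound addition flagged agonists; a further 180 s read after EC20 dopamine flagged potentiators.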

[14] = biological target: D(1A) dopamine receptor (Homo sapiens) (UniProt P21728); assay: HTS Assay for Allosteric Agonists of the Human D1 Dopamine Receptor: Primary Screen for Potentiators (AID 488982)
Method in brief: as §1

[15] = Validation screen for small molecules that induce genotoxicity in human embryonic kidney (HEK293T) cells expressing luciferase-tagged ELG1 (AID 493106); further: potency means the concentration at half of the fitted maximal effect
Method in brief: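 ELG1-luciferase reporter readout (ONE-Glo, 30 min, room temperature) after 16 hr compound treatment at 37 °C of HEK293T cells at 2,000 per well. Rising luminescence flags genotoxic stress.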

[16] = biological target: ATPase family AAA domain-containing protein 5 (Homo sapiens) (UniProt Q96QE3); assay: Validation screen for small molecules that inhibit ELG1-dependent DNA repair in human embryonic kidney (HEK293T) cells expressing luciferase-tagged ELG1 (AID 493107);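 further: series mostly up to about 46 µM; inhibitors lower the ELG1-luciferase luminescence signal; nearly all actives have a fitted effect of over 70% in size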
Method in brief: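 Luciferase read-out, ONE-Glo, 30 min at room temperature, follows 16 h co-exposure at 37 C of compound and the DNA-damaging agent 5-fluorouridine. Cells: HEK293T with ELG1-luciferase fusion, 2,000 per well, DMSO as vehicle.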

[17] = biological target: Thyrotropin-releasing hormone receptor (Homo sapiens) (UniProt P34981); assay: qHTS for Small Molecule Agonists and Allosteric Enhancers of Human TRH Receptor: Validation Screen for Agonists (AID 493127;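 active means calcium activation more than 3 SD above the typical response in the agonist read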;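 further: intracellular calcium rise by fluo-8 fluorescence before TRH EC20 addition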); conditions: TRH receptor agonist cell assay; at 2 µM; stronger effect = higher value
Sequence of Thyrotropin-releasing hormone receptor (Homo sapiens) (P34981 whole entry, looked up): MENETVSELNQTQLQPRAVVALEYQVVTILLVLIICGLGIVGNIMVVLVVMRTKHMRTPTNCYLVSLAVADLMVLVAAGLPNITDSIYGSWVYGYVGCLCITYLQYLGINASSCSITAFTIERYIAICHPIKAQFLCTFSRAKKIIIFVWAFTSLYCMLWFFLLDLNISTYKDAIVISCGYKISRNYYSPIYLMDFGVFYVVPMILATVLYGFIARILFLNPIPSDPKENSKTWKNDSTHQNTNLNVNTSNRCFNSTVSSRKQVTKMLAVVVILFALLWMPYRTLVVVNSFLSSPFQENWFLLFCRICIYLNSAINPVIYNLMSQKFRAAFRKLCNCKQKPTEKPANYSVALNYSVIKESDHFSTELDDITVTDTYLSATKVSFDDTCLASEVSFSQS
Method in brief: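 Compound-evoked intracellular calcium release in fluo-8-loaded TRHR cells, read kinetically on FDSS (Ex 480/Em 530, 1 s/cycle) after 23 nL pintool transfer. Agonist phase preceded 10 nM TRH EC20 addition.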

[18] = biological target: D(1A) dopamine receptor (Homo sapiens) (UniProt P21728); assay: HTS Assay for Allosteric Agonists of the Human D1 Dopamine Receptor: Primary Screen for Antagonists (AID 488983);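 further: calcium flux response to an EC80 dopamine challenge measured with no-wash dye; nearly all actives have a fitted effect of over 65% in size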
Method in brief: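 Calcium-flux read-out in inducible HEK293 T-REx cells expressing D1, dye-loaded 30–90 min at room temperature. Kinetic reads: 180 s after compound (agonist phase), then 180 s after an EC80 dopamine challenge.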

[19] = biological target: ATP-dependent 6-phosphofructokinase (Trypanosoma brucei brucei) (UniProt O15648); assay: qHTS Assay to Find Inhibitors of T. brucei phosphofructokinase: hit validation (AID 492961);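 further: luminescence reports ADP formed as PFK phosphorylates fructose-6-phosphate with ATP; series mostly up to about 51 µM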
Method in brief: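 Reaction: 0.1 M triethanolamine pH 8.0, 5 mM MgCl2, F6P 0.5 mM, ATP 0.1 mM, PFK 1.25 nM, 45 min RT. Read-out: ADP-Glo luminescence. Analysis: concentration-response fits, classed by r2 and efficacy.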

In the case of `O=c1c(O)c(-c2cc(O)c(O)c(O)c2)oc2cc(O)cc(O)c12`, the outcome [1] is reported as “inactive”, the Potency [2] is reported as 3.01 µM (active) and the Potency [3] is reported as “inactive”. The Potency [4] was “inactive”, the outcome [5] was “inactive” and the Potency [6] was 13.4 µM (active). For the same compound, the Potency [7] was 1.5 µM (active), the Potency [8] was 6.31 µM (active) and 8.44 µM (active) and the Potency [9] was 14.1 µM (active). For the same compound, the outcome [10] was “inactive”, the outcome [11] was “inactive” and the outcome [12] was “inactive”. For the same compound, the outcome [13] was “inactive”, the Potency [14] was “inactive” and the Potency [15] was “inactive”. For the same compound, the outcome [16] was “inactive” and the activation [17] was 1.38%.
In the case of `CC(=O)N1CCN(c2ccc(OC[C@H]3CO[C@](Cn4ccnc4)(c4ccc(Cl)cc4Cl)O3)cc2)CC1`, the outcome [1] is reported as “inactive”, the Potency [2] is reported as “inactive” and the outcome [5] is reported as “inactive”. The Potency [6] was “inactive”, the outcome [10] was “inactive” and the outcome [12] was “inactive”. The Potency [14] was “inactive”.
In the case of `Cc1c(OCC(F)(F)F)ccnc1CS(=O)c1nc2ccccc2[nH]1` (stereo not drawn), the outcome [1] is reported as “inactive”, the outcome [5] is reported as “inactive” and the Potency [6] is reported as “inactive”. The Potency [7] was “inactive”, the outcome [10] was “inactive” and the outcome [11] was “inactive”. The outcome [12] was “inactive”, the outcome [13] was “inactive” and the Potency [14] was “inactive”. The Potency [18] was “inactive”, the outcome [19] was “inactive” and the Potency [15] was “inactive”. It also gave an activation [17] of 4.38%.
For `O=Nc1c(-c2c(O)[nH]c3cc(Br)ccc23)[nH]c2ccccc12`, the outcome [1] was “inactive”, the Potency [3] was 4.65 µM (active) and the Potency [4] was 10.4 µM (active). The outcome [5] was “inactive”, the Potency [6] was “inactive” and the Potency [7] was “inactive”. The Potency [8] was 3.55 µM (active) and 5.97 µM (active), the Potency [9] was 2.82 µM (active) and the outcome [11] was “inactive”. For the same compound, the outcome [12] was “inactive”, the outcome [13] was “inactive” and the Potency [14] was “inactive”. For the same compound, the Potency [15] was 0.92 µM (active) and the activation [17] was -8.62%.
For `O=C(O)c1cccnc1Nc1cccc(C(F)(F)F)c1`, the outcome [1] was “inactive”, the Potency [3] was “inactive” and the Potency [4] was “inactive”. The outcome [5] was “inactive”, the Potency [6] was “inactive” and the Potency [7] was “inactive”. The Potency [8] was “inactive”, the Potency [9] was “inactive” and the outcome [10] was “inactive”. The outcome [11] was “inactive”, the outcome [13] was “inactive” and the Potency [14] was “inactive”. The Potency [18] was “inactive”, the Potency [15] was “inactive” and the outcome [16] was “inactive”. For the same compound, the activation [17] was 1.5%.
For `CCOC(=O)c1c(C)n(C)c2ccc(O)cc12`, the outcome [19] was “inactive”.
With `O=C(OC1C[C@H]2CC[C@@H](C1)[N+]21CCCC1)C(O)(c1ccccc1)c1ccccc1` (stereo partly drawn) the outcome [19] was “inactive”.
With `O=C(NCC1CCCCN1)c1cc(OCC(F)(F)F)ccc1OCC(F)(F)F` (stereo not drawn) the Potency [3] was “inactive”, the Potency [4] was “inactive” and the Potency [8] was “inactive”. For the same compound, the outcome [11] was “inactive”, the outcome [12] was “inactive” and the activation [17] was -4.44%.
For `CN1C(C(=O)Nc2ccccn2)=C(O)c2sccc2S1(=O)=O`, the outcome [19] was “inactive”.
With `COc1ccc(C2(C#N)CCC(C(=O)O)CC2)cc1OC1CCCC1` (stereo not drawn) the outcome [19] was “inactive”.
With `COC(=O)[C@H](Cc1ccccc1)NC(=O)[C@@H](N)CC(=O)O` (H-Asp-Phe-OMe) the outcome [19] was “inactive”.
